In the experiment the test system is VDR:RXRa (NR concentration 270 nM, RXRa partner concentration 90 nM). Nature of the experiment: PBM binding z-score (relative to random genomic background probes); higher = stronger binding; sequences stand for … in GC…GCGATTGACAGCGTAGAATGAAGG
As to the method: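 Protein-binding microarray (Agilent 4x180K custom design, double-stranded 60-nt probes: 5' GC cap, 34-nt variable region, 24-nt constant primer region; full probe sequence given). Purified or IVT nuclear receptor:RXRα heterodimers (3:1 NR:RXRα, mostly 270:90 nM) or homodimers were incubated for 1 h in PBS with 2% milk and no ligand, then detected with Alexa488 antibodies. Fluorescence from o1-orientation probes (~5 replicates averaged) was converted to z-scores against 500 random hg19 background probes. Variable regions are seed direct-repeat (DR0–DR5) sites, all their single-nucleotide variants and half-site ablations.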
The sequence TGAATGAGGTTAATGATCAGGGAACGTGGCGTCG returned a PBM binding z-score of 0.633.
The result for CCTACTGGGGCAGAAAGGTTACCATACCATCCGG reads 0.923; that for CATACTAGGTCACGAAAGGTCAAAGTCGAATGAC, 6.92.
In the case of AGAAGGAGGTTATTAAGATCAGGGAATTGCGGTC it was 1.89.
In the case of ATCTCTAGGTAAGACTTAGTTCAGTGAAGAACGC it was 0.582; in that of TAGCCTTGGTCATTCAGGGGCCAGTATAGAAAGC, -0.0829.
In the case of CGTCCAAGGTCAGAGAGGCCAGTGAATGCCGAGT, the PBM binding z-score was found to be 5.4.
In the case of CCTAGTTGGTCAAGGTCACACACGCTATAGGTAC it was 4.26; in that of CAGCCTAGGTCAGGGCCAGAATAGGAGGAACGTT, 0.0945; in that of ACAGACAGGTGAGTGAAGGTAAGTCAGCTGGACG, -0.37.
In the case of TCTAGTAGGCCAGAGGGTCACTCAAGAGGTACGG it was 1.91; in that of ATCTCTATGTAAAAGTTCAGTGAATCCCGAGGAT, 1.2; in that of CCTATTAGTTGAACATAAGGGCAACCGAAGCTCG, 0.603.
The result for TCGAGTAGGTTAGGCGGGGCATTCAGCCAACATA reads 1.43; that for TCTATTAGTTGAAGGGCACCCGACGAGTCCGTTT, 1.02.
In turn, AGTCAAAGTGCAGGACGAGGTAACGTAAAGCACG came in with a PBM binding z-score of -0.0485.
In the case of CCTACTGGGCCAAAAAGGTCATTCATGCCGATAA it was 4.88.
In the case of CGTACTGGGCCATCAGGTCATTGATATCAACGTT it was 1.97; in that of CAAACTAGGTCACCGGACGGTCAAAGTCCGCATG, 3.59.
The result for CCAGACAGGTGAAAGGTAACTCAATCTGGTACGC reads 0.936.
The sequence CCGACTGGGCCAAAGGTTACCATACTCAGTACGA had a PBM binding z-score of 1.21.
In the case of GTACCAAGGTGAATATGTCGTTGATGAGTAGGCG it was -0.0532.
In the case of CCTTACGGGCCAAGGTTATAGCACGGGTGGTACG it was -0.139.
On to TCGCCTAGGTCATGCGGGCCAGTATAGTGTCGGC, for which the PBM binding z-score was 3.04.
The sequence GCTAGCAGGCCATTTGGGTCACTCATTGACGGGC registered a PBM binding z-score of 0.798.
In the case of TCTCGTAGATCAAAGGTTAAGAAAGCCGAAGCCT it was 1.24; in that of TCTCGGAGGACACGAAATGTCAGAGCTCGACATC, 0.0899.
In the case of TTACCAAGGTGGAAGGTCGTTGATGCACGCCTTG it was 0.464; in that of CCGACTGGGGCAAGGGTTACCATACTCAGTACGA, -0.292.
In the case of GGAACGAGGGCATTCGAGTCGATAGCATGGCGAT it was 1.99; in that of ACTAGCGGGCCAAGGGTCACTCAAGATTAGTCCG, 2.66; in that of CCTCCTGGGCCAAGGTCATTGATCAGTCAAAGCA, 2.91.
As for CAAACTAGGTCAGGAGGTCAAAGTCCGCTTCCCG, the PBM binding z-score was 5.18.
As to ACTATTAGTTGAGACGAGGGCAACGGATAGGTTG, the PBM binding z-score was determined as 0.66.
The result for CCTTGCGGGTCACTCCAGGTTATAGCATCGGAGT reads 3.51; that for TCTTGTAAATCAAGCAGGTTAAGAAAGCCTGAGT, 0.479; that for TGCCAAAGTTCAAAGGTAACGTAAGTATCCACAC, 4.97.
In the case of ATCGAAAGGTCGACGAGGTTAGTATACACCGTTT it was 6.41; in that of AACTCTAGGTAACAAGTTCAGTGAAAGAGAGGAC, 1.61.
The result for TCATATAGGTAAACAGGTGATAGTCCGTAAGTTA reads 0.955.

The record behind these values is the supplement of paper PMC6555819.
